Results: PubChem BioAssay (NCATS)
“And” between values parts separate entries of the source, which are not always exact repeats. Identical values can stand only once. Records with an inconclusive call do not appear. The source made the active and inactive calls. Unless noted, calls follow the shape of the dose curve; as a rule, active = well fitted curve in the direction sought with a large enough effect; inconclusive = small, poorly fitted or top-dose-only effect, or another doubt; inactive = no such curve, though single readings can be large; an effect the other way counts as inactive or inconclusive.

Columns and labels:
[1] = qHTS assay for small molecule antagonists of retinoid X receptor alpha signaling (AID 588546; active = well fitted inhibition curve with a large enough effect in the signal ratio, with a control signal flat, not every such curve was filed as active; the % refers to the signal ratio;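 also: cells stimulated with 9-cis-retinoic acid as agonist; % is scaled to controls: 0 for no effect and ±100 for the full control effect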); conditions: HEK293T RXRa-UAS-bla, beta-lactamase ratio, antagonist mode; measured here: W530 green channel, cytotoxicity proxy
In short: (§1)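 Beta-lactamase reporter inhibition, read as CCF4 fluorescence ratio (ex 405, em 460/530 nm) after 2 h at RT. HEK293T UAS-bla cells, 2500/well, were stimulated with 9-cis-RA at 500 or 100 nM final alongside test compound for 18 h at 37 C.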

[2] = target: Retinoic acid receptor RXR-alpha (Homo sapiens) (UniProt P19793); test: as above; conditions: HEK293T RXRa-UAS-bla, beta-lactamase ratio, antagonist mode
In short: as §1

[3] = target: Voltage-gated inwardly rectifying potassium channel KCNH2 (Homo sapiens) (UniProt Q12809); test: qHTS Assay for Small Molecule Inhibitors of the Human hERG Channel Activity (AID 588834); conditions: U2OS BacMam hERG, FluxOR thallium flux fluorescence; series mostly up to 92.2 µM;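 also: top concentration of the series differs between compounds; % is scaled to controls: 0 for no effect and ±100 for the full control effect; lower thallium flux fluorescence means stronger hERG block; nearly all actives have a fitted effect of over 50% in size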
In short: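 hERG block measured as reduced thallium-dye (FluxOR) fluorescence after stimulation buffer addition, read over 2 min. Cells were hERG-BacMam-transduced U2OS exposed to compound ~10 min […]; concentration-response fitted with Hill equation for AC50.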

[4] = qHTS assay for small molecule agonists of the antioxidant response element (ARE) signaling pathway (AID 651741; active = well fitted activation curve with a large enough effect in the signal ratio; the % refers to the signal ratio; also: % of control where 0% means no effect); conditions: HepG2 ARE-bla reporter, beta-lactamase FRET ratio, 16 h; series mostly up to 96 µM
In short: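 Stably integrated ARE-beta-lactamase reporter HepG2 cells; 16 h compound incubation, 37 C; LiveBLAzer FRET substrate 2 h at room temperature; fluorescence intensity.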

[5] = qHTS assay for small molecule disruptors of the mitochondrial membrane potential - 1 hr assay (AID 651754; calls by dose curve; also: % is scaled to controls: 0 for no effect and ±100 for the full control effect; nearly all actives have a fitted effect of over 35% in size); conditions: series mostly up to 92.2 µM
In short: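 Mitochondrial potential in living HepG2 cells after 1 hr compound treatment at 37C was read with Mito-MPS dye added for a further 30 min. Red aggregate and green monomer fluorescence were measured; loss of potential leaves dye as cytoplasmic monomers.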

[6] = qHTS assay for small molecule disruptors of the mitochondrial membrane potential - 5 hr assay (AID 651755; calls by dose curve; also: % is scaled to controls: 0 for no effect and ±100 for the full control effect; nearly all actives have a fitted effect of over 40% in size); conditions: JC-1-type ratio dye; series mostly up to 92.2 µM
In short: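 Read-out: ratiometric Mito-MPS fluorescence, green monomer (ex 490/em 535) vs red mitochondrial aggregate (ex 540/em 590). HepG2 cells treated 5 hr at 37C before 30 min dye loading.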

[7] = target: Tumor necrosis factor (Homo sapiens) (UniProt P01375); test: qHTS assay to identify small molecules that stimulate Tumor Necrosis Factor-alpha (TNF-alpha) secretion (AID 651757; active = well fitted curve in the direction sought with a large enough effect in the signal ratio; the % refers to the signal ratio; also: 0% is about no effect); conditions: Human cells, HTRF 665/615 ratio; series mostly up to 92.2 µM
In short: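 Secreted TNF-alpha quantified by TR-FRET sandwich of two labeled anti-TNF-alpha antibodies, incubated 3 hr at room temperature. Preceded by 17 hr, 37 C compound treatment of THP-1 cells at 3000 cells/well.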

[8] = qHTS assay for environmental chemicals that activate the Aryl hydrocarbon Receptor (AhR) signaling pathway (AID 651777); conditions: 1A2-DRE human hepatoma cells, luciferase, 24 h; activation: stronger effect = higher value; also: % of control where 0% means no effect; nearly all actives have a fitted effect of over 15% in size
In short: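 Human hepatoma 1A2-DRE cells, stably carrying a dioxin response element and CYP1A2 promoter driving luciferase, were exposed to compounds for 24 hr at 37 C and 5% CO2. Luciferase signal was then read after 30 min One-Glo at room temperature.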

[9] = target: Peroxisome proliferator-activated receptor alpha (Homo sapiens) (UniProt Q07869); test: qHTS assay for small molecule agonists of the peroxisome proliferator-activated receptor alpha (PPARalpha) signaling pathway (AID 651778); conditions: PathHunter PPARalpha complementation, chemiluminescence, 6 h; max response: stronger effect = higher value; also: % of control where 0% means no effect
In short: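 Enzyme-fragment complementation assay in which ligand-bound PPARalpha translocates and forms an active enzyme that generates chemiluminescence. Cells were plated overnight, exposed to compound for 6 hr at 37 C, and then given detection reagent for 60 min at room temperature.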

[10] = target: Nuclear receptor ROR-gamma (Homo sapiens) (UniProt P51449); test: qHTS assay for small molecule antagonists of the retinoid-related orphan receptor gamma (ROR-gamma) signaling pathway (AID 651802); conditions: ROR-gamma antagonist cell reporter assay; series mostly up to 92.2 µM;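 also: CHO cells with doxycycline-induced ROR-gamma expression; luciferase reporter luminescence driven by ROR response element; % is scaled to controls: 0 for no effect and ±100 for the full control effect; nearly all actives have a fitted effect of over 60% in size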
In short: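 Luminescence (One-Glo, 30 min RT) measured 16 h after compound addition and doxycycline induction at 37C. Reporter: RORE-luciferase under TET-inducible ROR-gamma in CHO cells.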

[11] = qHTS assay for small molecule agonists of the antioxidant response element (ARE) signaling pathway measured by Nrf2-dependant transcriptional activity (AID 720636; active = well fitted curve in the direction sought with a large enough effect in the repeat runs; an effect the other way counts as inactive or inconclusive; also: % of control where 0% means no effect); conditions: ARE-luc HepG2, Nrf2 luciferase reporter, 16 h; series mostly up to 92.4 µM
In short: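 ARE-luc HepG2 cells carrying an Nrf2-responsive luciferase reporter were plated in medium with 1% dialyzed FBS, left 6 hr at 37 C to attach, then exposed to compound for 16 hr. Luciferase luminescence was read after ONE-Glo addition.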

[12] = qHTS assay for small molecule antagonists of the retinoid-related orphan receptor gamma (ROR-gamma) signaling pathway - cell viability counter screen (AID 720652; active = well fitted curve in the direction sought with a large enough effect in the repeat runs; an effect the other way counts as inactive or inconclusive;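 also: CHO reporter cells with doxycycline-induced ROR-gamma expression; compound exposure lasted 16 hr before ATP read; % is scaled to controls: 0 for no effect and ±100 for the full control effect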); conditions: RORgamma reporter cell line viability counter screen; series mostly up to 92.2 µM
In short: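 Cytotoxicity counter screen: intracellular ATP (CellTiter-Glo luminescence) measured in the doxycycline-induced CHO RORE-luciferase reporter line after 16 hr compound exposure at 37 C, 5% CO2.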

[13] = qHTS assay for small molecule agonists of the antioxidant response element (ARE) signaling pathway measured by Nrf2-dependant transcriptional activity - cell viability counter screen (AID 720653; active = well fitted curve in the direction sought with a large enough effect in the repeat runs; an effect the other way counts as inactive or inconclusive; also: % is scaled to controls: 0 for no effect and ±100 for the full control effect); conditions: ARE-bla HepG2 viability, CellTiter-Glo ATP luminescence, 16 h; max response: stronger effect = lower value
In short: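 ARE-bla HepG2 cells treated with compounds for 16 h at 37C; this counter screen measures viability as intracellular ATP by CellTiter-Glo luminescence after 30 min at room temperature.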

[14] = qHTS assay for cell viability of HEK293 cells (AID 743288); conditions: ATP luminescence (CellTiter-Glo), 18 h; max response: stronger effect = lower value; also: % is scaled to controls: 0 for no effect and ±100 for the full control effect; nearly all actives have a fitted effect of over 50% in size
In short: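 Readout is luciferase-coupled ATP content (CellTiter-Glo luminescence, 30 min room temperature) as a measure of metabolically competent cells. Parental HEK293 cells were plated 5 h or more before compound addition, then treated 18 h at 37 C.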

[15] = HepG2 viability counterscreen (readout 1: protease activity) against the NCATS DSHEA and TCM libraries (AID 1794841); conditions: qHTS concentration series; series mostly up to 27.3 µM;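 also: cells exposed to compounds for about 24 h before the protease read; 0% is about no effect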
In short: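 Readout 1: cellular protease activity, GF-AFC substrate (25 uM final, 30 min, fluorescence 380/510 nm). Readout 2: ATP content by CellTiter-Glo luminescence after 30 min at RT. Both follow ~24 h exposure of HepG2 cells (1,000/well) to substances.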

[16] = target: Cytochrome P450 3A4 (Homo sapiens) (UniProt P08684); test: qHTS for inhibitors of CYP3A4 against the NCATS DSHEA and TCM libraries (AID 1919971); conditions: recombinant CYP3A4 enzyme activity, luminescence qHTS; series mostly up to 34.1 µM;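 also: % is scaled to controls: 0 for no effect and ±100 for the full control effect; inhibition lowers luminescence from luciferin made by CYP3A4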
In short: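 Each CYP isoform and its pro-luciferin substrate, at isoform-specific final concentrations, were preincubated 15 min at RT with substances. NADPH regeneration solution (1x) started a 30-45 min reaction, and P450-Glo luminescence was read.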

[17] = target: Cytochrome P450 2D6 (Homo sapiens) (UniProt P10635); test: qHTS for inhibitors of CYP2D6 against the NCATS DSHEA and TCM libraries (AID 1919972); conditions: CYP2D6 enzymatic inhibition, luminescence qHTS; series mostly up to 34.1 µM; also: % is scaled to controls: 0 for no effect and ±100 for the full control effect
In short: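 CYP2D6 enzyme with pro-luciferin substrate in manufacturer buffer (typically 100 mM KPO4), preincubated 15 min RT with substances (most at 19.5 nM upward); NADPH regeneration system (1x) started 30–45 min RT reaction; P450-Glo luminescence read after 30 min; quinidine as intraplate control.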

[18] = KB-3-1 P-gp reporter qHTS against the NCATS DSHEA and TCM libraries (AID 1919975); conditions: KB-3-1 parental cells, CellTiter-Glo luminescence viability, 72 h; series mostly up to 26.1 µM; also: 0% is about no effect
In short: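 Cell viability by CellTiter-Glo luminescence following ~72 h compound exposure (concentration-response). Uses parental, non-P-gp-overexpressing KB-3-1 line, 500 cells/well in DMEM/10% FBS, attached ~4 h before dosing.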

[19] = target: Nuclear receptor subfamily 1 group I member 2 (Homo sapiens) (UniProt O75469); test: Dual reporter qHTS for agonist of Pregnane X Receptor (hPXR) against the NCATS DSHEA and TCM libraries: Luminescence readout (AID 1920059); conditions: hPXR dual reporter cells, luciferase luminescence agonist; series mostly up to 40 µM; also: 0% is about no effect
In short: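 hPXR-Luc HepG2 cells, 2000/well in 5% charcoal-stripped FBS medium, attached 5 h, then exposed 24 h at 37C to compounds. Viability by CellTiter-Fluor, then luciferase luminescence with ONE-Glo.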

[20] = target: Nuclear receptor subfamily 1 group I member 2 (Homo sapiens) (UniProt O75469); test: Dual reporter qHTS for antagonist of Pregnane X Receptor (hPXR) against the NCATS DSHEA and TCM libraries: Luminescence Readout (AID 1920060); conditions: hPXR dual reporter cells, luciferase luminescence, antagonist mode; series mostly up to 40 µM;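 also: HepG2 cells carrying hPXR luciferase reporter stimulated with rifampicin at 2 µM; 0% is about no effect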
In short: (§2)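 HepG2 hPXR-Luc, 2000 cells/well, charcoal-stripped FBS medium; 5 h attach; RIF 2 uM final; 24 h 37C/5% CO2; CellTiter-Fluor 1 h, fluor 405/540; ONE-Glo 30 min RT, lum.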

[21] = Dual reporter qHTS for antagonist of Pregnane X Receptor (hPXR) against the NCATS DSHEA and TCM libraries: Fluorescence Readout (AID 1920061); conditions: PXR dual reporter cells, antagonist mode; series mostly up to 40 µM; also: 0% is about no effect
In short: as §2

[22] = target: Nuclear receptor subfamily 1 group I member 2 (Rattus norvegicus) (UniProt Q9R1A7); test: qHTS assay for small molecule activators of the rat pregnane X receptor (rPXR) signaling pathway (AID 651751; call rule not given here; also: 0% is about no effect); conditions: rPXR reporter cells, luciferase (One-Glo), 24 h
Chain of Nuclear receptor subfamily 1 group I member 2 (Rattus norvegicus) (Q9R1A7 whole entry, looked up): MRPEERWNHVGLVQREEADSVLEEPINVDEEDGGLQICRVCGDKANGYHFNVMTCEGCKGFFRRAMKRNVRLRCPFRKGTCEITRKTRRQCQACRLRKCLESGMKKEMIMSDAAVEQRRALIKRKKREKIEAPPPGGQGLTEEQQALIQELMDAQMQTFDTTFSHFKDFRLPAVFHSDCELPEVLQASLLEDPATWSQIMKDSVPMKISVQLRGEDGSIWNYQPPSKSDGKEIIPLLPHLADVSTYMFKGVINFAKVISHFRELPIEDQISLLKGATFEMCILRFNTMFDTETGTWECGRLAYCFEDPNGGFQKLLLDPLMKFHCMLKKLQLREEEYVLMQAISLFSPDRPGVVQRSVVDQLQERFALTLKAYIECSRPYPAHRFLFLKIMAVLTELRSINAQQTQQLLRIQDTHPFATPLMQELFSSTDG

Chain of Nuclear receptor ROR-gamma (Homo sapiens) (P51449 whole entry, looked up): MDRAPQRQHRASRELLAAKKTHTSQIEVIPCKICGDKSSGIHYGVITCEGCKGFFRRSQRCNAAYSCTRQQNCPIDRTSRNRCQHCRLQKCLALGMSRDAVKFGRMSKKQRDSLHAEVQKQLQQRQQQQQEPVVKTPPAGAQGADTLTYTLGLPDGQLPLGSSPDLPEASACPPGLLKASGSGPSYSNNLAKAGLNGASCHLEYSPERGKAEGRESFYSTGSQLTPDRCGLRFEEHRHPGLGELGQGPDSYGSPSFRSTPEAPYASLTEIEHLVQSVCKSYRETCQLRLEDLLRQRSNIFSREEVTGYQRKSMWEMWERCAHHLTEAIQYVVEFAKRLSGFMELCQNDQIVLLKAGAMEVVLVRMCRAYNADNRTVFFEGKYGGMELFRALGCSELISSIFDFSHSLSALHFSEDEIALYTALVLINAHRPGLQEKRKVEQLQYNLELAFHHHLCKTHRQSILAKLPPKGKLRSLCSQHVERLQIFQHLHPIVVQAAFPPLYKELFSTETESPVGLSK
Chain of Peroxisome proliferator-activated receptor alpha (Homo sapiens) (Q07869 whole entry, looked up, the tested form may be a part): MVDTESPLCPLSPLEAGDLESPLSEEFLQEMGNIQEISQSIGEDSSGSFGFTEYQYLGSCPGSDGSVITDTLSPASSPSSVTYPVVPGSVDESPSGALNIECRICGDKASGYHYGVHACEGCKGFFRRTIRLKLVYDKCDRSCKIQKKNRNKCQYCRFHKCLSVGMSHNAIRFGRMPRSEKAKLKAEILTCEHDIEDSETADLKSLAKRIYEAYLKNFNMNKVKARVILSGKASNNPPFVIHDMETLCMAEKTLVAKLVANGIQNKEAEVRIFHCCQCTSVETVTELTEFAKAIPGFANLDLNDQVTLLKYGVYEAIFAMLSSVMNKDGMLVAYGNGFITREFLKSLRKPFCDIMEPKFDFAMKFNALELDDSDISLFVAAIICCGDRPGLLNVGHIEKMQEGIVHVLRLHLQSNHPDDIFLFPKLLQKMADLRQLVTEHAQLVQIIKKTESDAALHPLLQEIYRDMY
Chain of Tumor necrosis factor (Homo sapiens) (P01375 whole entry, looked up): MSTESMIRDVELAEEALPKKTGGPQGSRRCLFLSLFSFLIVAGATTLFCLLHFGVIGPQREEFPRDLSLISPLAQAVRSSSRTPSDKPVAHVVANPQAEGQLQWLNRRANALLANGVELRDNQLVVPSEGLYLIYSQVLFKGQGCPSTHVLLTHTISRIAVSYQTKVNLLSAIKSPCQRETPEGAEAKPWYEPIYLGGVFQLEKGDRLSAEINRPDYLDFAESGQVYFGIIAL
Chain of Voltage-gated inwardly rectifying potassium channel KCNH2 (Homo sapiens) (Q12809 whole entry, looked up): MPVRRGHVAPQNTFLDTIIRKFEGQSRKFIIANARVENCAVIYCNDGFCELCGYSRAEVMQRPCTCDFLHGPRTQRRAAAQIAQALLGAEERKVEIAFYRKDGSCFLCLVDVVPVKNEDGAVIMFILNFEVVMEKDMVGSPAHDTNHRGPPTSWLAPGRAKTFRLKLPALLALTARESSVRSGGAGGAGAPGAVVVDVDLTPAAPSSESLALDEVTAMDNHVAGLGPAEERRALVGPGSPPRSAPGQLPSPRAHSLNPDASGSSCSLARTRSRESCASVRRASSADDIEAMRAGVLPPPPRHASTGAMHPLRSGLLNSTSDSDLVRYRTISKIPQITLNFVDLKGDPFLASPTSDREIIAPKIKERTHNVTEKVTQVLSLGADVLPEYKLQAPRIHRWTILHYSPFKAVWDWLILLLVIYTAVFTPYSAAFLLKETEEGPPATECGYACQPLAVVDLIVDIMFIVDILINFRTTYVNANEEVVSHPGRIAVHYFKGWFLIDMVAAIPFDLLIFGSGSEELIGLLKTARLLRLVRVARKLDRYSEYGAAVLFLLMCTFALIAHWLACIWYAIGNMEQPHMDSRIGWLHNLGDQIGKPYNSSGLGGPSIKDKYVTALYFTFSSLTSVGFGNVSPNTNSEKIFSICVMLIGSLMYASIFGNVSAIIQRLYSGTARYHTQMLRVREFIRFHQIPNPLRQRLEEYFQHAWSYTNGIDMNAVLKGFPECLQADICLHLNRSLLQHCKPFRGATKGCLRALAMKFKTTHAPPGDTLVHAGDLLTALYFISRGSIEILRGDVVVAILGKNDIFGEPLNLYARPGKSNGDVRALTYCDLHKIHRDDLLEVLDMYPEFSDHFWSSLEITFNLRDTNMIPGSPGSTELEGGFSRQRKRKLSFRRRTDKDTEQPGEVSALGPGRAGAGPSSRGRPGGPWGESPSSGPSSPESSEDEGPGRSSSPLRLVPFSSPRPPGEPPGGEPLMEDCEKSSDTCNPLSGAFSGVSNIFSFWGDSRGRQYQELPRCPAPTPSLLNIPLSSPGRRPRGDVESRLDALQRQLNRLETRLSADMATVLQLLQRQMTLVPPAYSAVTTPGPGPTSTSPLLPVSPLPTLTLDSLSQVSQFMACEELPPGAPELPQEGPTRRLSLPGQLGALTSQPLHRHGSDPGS
Chain of Retinoic acid receptor RXR-alpha (Homo sapiens) (P19793 whole entry, looked up): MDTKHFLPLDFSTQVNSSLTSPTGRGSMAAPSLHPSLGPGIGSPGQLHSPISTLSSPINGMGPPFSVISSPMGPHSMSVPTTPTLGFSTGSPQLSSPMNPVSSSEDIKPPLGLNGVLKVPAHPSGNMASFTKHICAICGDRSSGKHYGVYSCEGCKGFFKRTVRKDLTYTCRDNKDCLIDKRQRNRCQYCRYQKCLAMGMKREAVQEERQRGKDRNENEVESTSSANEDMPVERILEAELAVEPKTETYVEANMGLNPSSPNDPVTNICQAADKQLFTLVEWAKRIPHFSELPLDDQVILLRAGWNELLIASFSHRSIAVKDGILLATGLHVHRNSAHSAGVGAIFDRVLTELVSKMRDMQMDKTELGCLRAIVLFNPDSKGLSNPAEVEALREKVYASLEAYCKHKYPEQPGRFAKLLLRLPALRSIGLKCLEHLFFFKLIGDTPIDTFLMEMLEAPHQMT
Chain of Nuclear receptor subfamily 1 group I member 2 (Homo sapiens) (O75469 whole entry, looked up): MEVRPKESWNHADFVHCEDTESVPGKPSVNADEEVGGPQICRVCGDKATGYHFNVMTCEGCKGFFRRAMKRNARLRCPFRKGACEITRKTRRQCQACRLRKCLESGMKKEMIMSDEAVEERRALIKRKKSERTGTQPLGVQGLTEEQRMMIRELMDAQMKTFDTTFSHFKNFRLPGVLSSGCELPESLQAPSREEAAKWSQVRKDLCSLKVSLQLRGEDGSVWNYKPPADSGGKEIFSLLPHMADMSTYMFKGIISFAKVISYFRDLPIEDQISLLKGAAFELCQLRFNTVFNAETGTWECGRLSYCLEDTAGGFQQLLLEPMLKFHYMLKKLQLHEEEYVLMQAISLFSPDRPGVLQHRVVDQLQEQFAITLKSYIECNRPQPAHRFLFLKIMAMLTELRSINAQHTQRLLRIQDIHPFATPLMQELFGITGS
Chain of Cytochrome P450 2D6 (Homo sapiens) (P10635 whole entry, looked up): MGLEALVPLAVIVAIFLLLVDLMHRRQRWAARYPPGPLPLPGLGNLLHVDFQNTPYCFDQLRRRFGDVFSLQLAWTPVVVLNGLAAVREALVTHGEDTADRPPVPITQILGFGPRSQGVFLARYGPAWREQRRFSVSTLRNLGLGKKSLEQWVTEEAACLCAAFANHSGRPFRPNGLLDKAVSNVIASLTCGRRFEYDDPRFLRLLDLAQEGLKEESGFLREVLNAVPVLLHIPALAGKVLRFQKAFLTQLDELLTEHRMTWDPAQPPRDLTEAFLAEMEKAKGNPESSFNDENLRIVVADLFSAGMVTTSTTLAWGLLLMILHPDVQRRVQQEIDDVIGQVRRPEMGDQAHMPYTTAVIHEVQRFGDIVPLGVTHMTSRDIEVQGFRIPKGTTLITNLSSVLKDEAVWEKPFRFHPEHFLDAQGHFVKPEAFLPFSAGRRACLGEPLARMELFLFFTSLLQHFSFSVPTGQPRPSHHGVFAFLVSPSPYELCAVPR
Chain of Cytochrome P450 3A4 (Homo sapiens) (P08684 whole entry, looked up, canonical isoform): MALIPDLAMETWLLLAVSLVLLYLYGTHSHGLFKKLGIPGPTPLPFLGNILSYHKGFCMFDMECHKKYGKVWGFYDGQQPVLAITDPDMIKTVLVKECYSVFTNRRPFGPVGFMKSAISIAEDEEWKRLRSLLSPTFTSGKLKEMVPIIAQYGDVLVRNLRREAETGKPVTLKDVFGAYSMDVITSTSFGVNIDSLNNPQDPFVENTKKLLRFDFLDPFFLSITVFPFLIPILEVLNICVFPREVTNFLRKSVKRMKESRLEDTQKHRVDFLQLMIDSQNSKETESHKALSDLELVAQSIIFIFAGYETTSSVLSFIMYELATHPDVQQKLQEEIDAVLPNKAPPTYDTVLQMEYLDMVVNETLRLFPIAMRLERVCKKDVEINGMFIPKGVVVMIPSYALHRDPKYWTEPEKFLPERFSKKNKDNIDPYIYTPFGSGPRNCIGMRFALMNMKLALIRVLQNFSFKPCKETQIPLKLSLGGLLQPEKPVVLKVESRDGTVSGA

CCCCCCCCCCCC(=O)O
inactive: max response [2] -14.3% and -10.1% | Potency [3] | Potency [4] | Potency [5] | Potency [6] | outcome [7] | activation [8] 0.903% and 1.44% | max response [9] 9.6% and 16.5% | Potency [10] | Potency [11] | Potency [12] | max response [13] 8.32% and -0.379% | max response [14] -8.75% and -7.33% | outcome [15] | Potency [16] | Potency [17] | outcome [18] | Potency [19] | outcome [20] | outcome [21] | max response [22] -4.75% and -1.77%
24.4% and 28.8%: max response [1]
